# Assay results taken from PubChem BioAssay AID2384 (Southern Research Specialized Biocontainment Screening …, 2010).
# In all, about 2,300 compounds went through this assay and about 1,100 (48%) were called active. The set was probably picked from earlier hits. This is one part of the list. Results with a measured potency or affinity are listed apart. Unmarked numbers belong to inactive results. How the calls were made is not given here.
# Test: S. typhi counter-screen signal inhibition – fluorescence, 4 h, counter-screen for PhoP regulon inhibitor project, dose response (AID 2384)
# Conditions: S. typhi GFP reporter counter-screen; series mostly up to 150 µM; inhibition: at the top concentration
row,Compound,inhibition [%]
1,CC(=O)CC1OC(=O)C(Br)=C1NCc1ccccc1 (centres undefined),-3.4
2,Cc1ccc(-n2c(Cc3noc4ccccc34)n[nH]c2=S)cc1,10.6
3,CCn1c(-c2ccncc2)n[nH]c1=S,12.1
4,O=C(OCCCN1C(=O)c2ccccc2C1=O)c1ccco1,-5.7
5,OCC[C@H]1C[C@H](O)[C@@H](O)[C@@]2(Cc3ccccc3CO2)O1,-6.02
6,Cc1ccc(N(CC(=O)Nc2c(C)n(C)n(-c3ccccc3)c2=O)S(C)(=O)=O)cc1C,-19.8
7,Oc1ccc(C=NC2CCCCC2)c(O)c1,3.6
8,Cc1nc2ccccc2nc1N/N=C/c1ccc(O)cc1O,-11.7
9,CCN(CCCNC(=O)c1cn(CC)c2ccc(S(=O)(=O)N(C)C)cc2c1=O)c1cccc(C)c1,-22.2
10,Clc1ccc(CONc2ncnc3nonc23)c(Cl)c1,5.19
11,COc1ccc(OC)c(C2=NO[C@@H]3C(=O)N(c4cc(Cl)ccc4OC)C(=O)[C@H]23)c1,12.2
12,CC(C)(C)CC(=O)Nc1nnc(SCC(=O)N2CCCCC2)s1,-8.51
13,Cc1cc(C)c(S(=O)(=O)Nc2ccccc2C(=O)OCC(=O)NCc2ccccc2)c(C)c1,9.32
14,CC1Cc2ccccc2N1S(=O)(=O)c1cccc(C(=O)N2CC(=O)Nc3ccccc32)c1 (centres undefined),-16.2
15,O=[N+]([O-])c1ccc(-c2cnc(NO)nc2)cc1,-23.9
16,Cn1c(-c2ccc(Cl)cc2)cnc1N,-7.06
17,CCC(O)CNc1nc(SC)nc2sc3c(c12)CCN(C)C3 (centres undefined),16.6
18,c1ccc(CSc2ccc(-c3cccs3)nn2)nc1,4.57
19,COc1ccc(C(=O)C[n+]2cc(Br)cc3ccccc32)cc1[N+](=O)[O-],29.9
20,c1ccc2c(Nc3nnc(-c4ccncc4)s3)cccc2c1,24.4
21,CC(/C=C\c1cccnc1)=C/C(=O)O,-16.1
22,O=C(N/N=C/c1cccnc1)c1ccc(F)cc1,10.8
23,Clc1ccc(N/N=C/c2cccs2)nn1,-13
24,CSc1nnc(-c2cccc(NC(=S)NN)c2)o1,7.59
25,Cc1ccc2cc(CN(Cc3ccc(F)cc3)Cc3nnnn3C3CCCC3)c(=O)[nH]c2c1,8.53

row,Compound,inhibition [%]
1,Nc1ccc(S(=O)(=O)c2ccc(N)cc2)cc1,-5.09
2,Cc1ccc(NC(=S)NCc2cccnc2)cc1,5.02
3,CCc1nnc(NC(=O)c2ccc(S(C)(=O)=O)cc2)s1,-14.3
4,O=C(O)c1cnn2c1NC(c1cccs1)CC2C(F)(F)F (centres undefined),16.9
5,CCCn1c(SCc2ccc(Cl)cc2)nc2c1c(=O)[nH]c(=O)n2C,-20.7
6,NS(=O)(=O)c1ccc(CCNS(=O)(=O)c2cccc(C(=O)O)c2)cc1,-9.07
7,NS(=O)(=O)c1ccc(CCNC(=O)C(=O)C2C(=O)Nc3ccccc32)cc1 (centres undefined),-11.2
8,COC(=O)C1=C(C)N(CC2CC2)C(=O)N[C@H]1c1ccc(Br)cc1,11.5
9,COC(=O)C1=C(C)N(Cc2ccco2)C(=O)N[C@H]1c1ccc(Br)cc1,-1.77
10,CC(C)CC(c1nnnn1Cc1ccco1)N1CCN(c2cccc(Cl)c2)CC1 (centres undefined),-13
11,CCCC(C(=O)NCC1CCCO1)N(Cc1ccco1)C(=O)CNS(=O)(=O)c1ccc(F)cc1 (centres undefined),-8.97
12,Cc1c(C2(O)C(=O)Nc3ccc(F)cc32)c(=O)n(-c2ccccc2)n1C (centres undefined),-5.34
13,Nc1nc2ccccc2cc1-c1cccs1,12.7
14,Nc1ccc(N=Nc2ccccc2)c(N)n1,22.1
15,Nc1nn2cc(-c3ccccc3)nc2c2ccccc12,15.4
16,Cc1ccc(CN2C3=NCCN3c3ccccc32)cc1,29.4
17,Cc1cccc(CN2C3=NCCCN3c3ccccc32)c1,15.7
18,O=C(COc1ccc(Cl)cc1)N1CCCCC1,9.39
19,O=C(CSc1ccc(Cl)cc1)c1ccco1,26.8
20,CC(C)(C)NC(=O)/C=C/c1ccc(C(F)(F)F)cc1,-6.9
21,CC(=O)C1C(c2ccc(OC(F)F)cc2)NC(=O)NC1(O)C(F)(F)F (centres undefined),-15.1
22,c1ccc2c(SCc3cn4ccccc4n3)nncc2c1,4.71
23,O=C(Cn1c(C(F)(F)F)nc2ccccc21)NCCCN1CCOCC1,-3.11
24,Cc1cccc(N(C(=O)CCC(=O)Nc2ccccn2)C(C(=O)NC(C)C)c2ccc(O)cc2)c1 (centres undefined),15
25,CC(C(=O)NC1CCCCC1)N1CCN(C)CC1 (centres undefined),1.49

row,Compound,inhibition [%]
1,O=C(CCS(=O)(=O)c1ccccc1)Nc1ccc2c(c1)C(=O)NC2=O,-16.3
2,CCCCCCNC1=NCCS1,27.9
3,CC(=O)Cc1nsc(NC(=O)c2csc3c2CCCC3)n1,28
4,C[N+](C)(CCCCCC[N+](C)(C)CCCN1C(=O)c2cccc3cccc(c23)C1=O)CCCN1C(=O)c2cccc3cccc(c23)C1=O,28.2
5,CCn1c(=N)n(CC(=O)c2ccc(OC)cc2)c2ccccc21,31.4
6,CCOC(=O)CNC(=O)Cn1c(C)cc2ccccc2c1=O,12.6
7,Cc1ccc(-n2c(=O)c3sccc3n(CC(=O)NC3CCCCC3)c2=O)cc1,15.9
8,COc1ccc(/C=N/NC(=O)c2cc3c(OC)ccc(OC)c3[nH]2)cc1O,-4.36
9,O=C(CSc1nnc(-c2cccnc2)n1Cc1ccco1)c1ccc2ccccc2c1,-19.2
10,Cc1cc(NCCCn2ccnc2)n2ncc(-c3ccccc3)c2n1,8.67
11,Cc1cc(C)nc(SCC(=O)NCc2ccco2)n1,9.9
12,Cc1ccccc1Cn1c(=O)n(CCCC(=O)NCc2ccco2)c(=O)c2ccccc21,-18.6
13,COc1ccc(CNCCc2c[nH]c3ccccc23)c(OC)c1C,9.27
14,COc1ccccc1NC(=O)Cn1c(=O)n(CCc2c[nH]c3ccccc23)c(=O)c2cccnc21,26.1
15,CCOC(=O)Cn1c(=O)oc2cc(S(=O)(=O)NCC3CCCO3)ccc21 (centres undefined),-17.4
16,Cc1ccc(N2CC(C(=O)OCc3ccccc3F)CC2=O)cc1 (centres undefined),1.86
17,C=C(C)Cn1c(SCC#N)nc2ccccc2c1=O,-22.7
18,Cc1cc(C(F)F)n2nc(C(=O)Nc3cc(C)on3)nc2n1,15.3
19,CCc1nc(C)ccc1OCC(=O)N(CC)CC,-8.77
20,CNS(=O)(=O)c1cccc(C(=O)OCc2cc(=O)oc3c(C)c(O)ccc23)c1,1.59
21,[O-][n+]1onc2c1CCc1[nH]c(-c3ccccc3)nc1-2,-7.84
22,CN(C)C(/C=C/Nc1ccc(F)cc1F)=C(C#N)C#N,5.93
23,CC(=O)Nc1cccc(NC(=O)Nc2ccc(C)c(Cl)c2)c1,9.85
24,CC(=O)Nc1cccc(NS(=O)(=O)Cc2ccc(Cl)cc2)c1,1.33
